Screening data: PubChem, National Center for Advancing Translational Sciences (NCATS)
KB-3-1 tox = kills parental KB-3-1 adenocarcinoma cells; KB-3-1 viability, CellTiter-Glo ATP luminescence, 72 h; Potency, µM (series often up to 46.1 µM), hits mostly cytotoxic; 400,000 tested, 1.4% active; also: nearly all actives have a fitted effect of over 60% in size
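KB-3-1 cells, DMEM (no phenol red) + 10% FBS; compound by pin transfer, 72 h, 37 °C. Readout: CellTiter-Glo luminescence after 10 min. Data normalized, curve-fitted.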
KB-V1 MDR tox = kills drug-selected multidrug resistant KB-V1 cells | AID 1347076 | KB-V1 MDR cells viability, CellTiter-Glo, 72 h | 400,000 tested, 3.4% active | Potency, µM (series often up to 46.1 µM), most hits filed as cytotoxic; also: nearly all actives have a fitted effect of over 60% in size
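Drug-selected KB-V1 cells, grown in DMEM lacking phenol red with 10% FBS, receive compound titrations; after three days at 37 degrees C, surviving cell ATP is quantified by CellTiter-Glo luminescence and responses normalized and curve-fitted.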
IL-1B inflam inh = inhibitors of inflammasome signaling (IL-1 beta secretion); THP-1 LPS/ATP IL-1B secretion, AlphaLISA, 16 h; stronger effect = lower value; activity change, % at 57.5 µM; 360,000 tested, 4.7% active; AID 743279; in the data active = activity change below about -50%; inconclusive = mostly about -30% to -49%
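Secreted IL-1B measured by AlphaLISA bead assay after 16 h compound exposure of THP-1 cells; compounds (final up to 57.5 uM) added 1 h before LPS (250 ng/mL) and ATP (1.25 mM) stimulation; lower signal means less secretion.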
HT1080 IDH1KD tx = kills HT-1080 cells with IDH1 knockdown; HT-1080 IDH1 knockdown viability, ATP luminescence, 48 h; Potency, µM (top dose mostly 46.1 µM), hits mostly cytotoxic; 360,000 tested, 2% active; AID 686971
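Cytotoxicity counter-line: IDH1KD HT-1080, 48 h, CellTiter-Glo. Curves classed by r2, magnitude and activity.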
HT1080NT lethal = kills 2HG-producing HT-1080-NT fibrosarcoma cells. HT-1080-NT fibrosarcoma viability, CellTiter-Glo ATP luminescence, 48 h. Potency, µM (doses to about 46.1 µM), usual class: cytotoxic. 360,000 tested, 1.6% active. AID 686970;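 also: NT is the 2HG producing partner of a matched IDH1 knockdown line; nearly all actives have a fitted effect of over 55% in size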
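Compounds were tested in concentration-response format on HT-1080-NT cells for 48 hours at 37 degrees C. Cell viability came from CellTiter-Glo luminescence; curves were classified by r2, response magnitude and activity.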
Hits are given with their value; . = inactive; ? = inconclusive; / = no result shown. Hits are enriched below; roughly 8.8% of the tested compounds scored in any of these assays. Unless noted, calls follow the shape of the dose curve; as a rule, active = well fitted curve in the direction sought with a large enough effect; inconclusive = small, poorly fitted or top-dose-only effect, or another doubt; inactive = no such curve, though single readings can be large; an effect the other way counts as inactive or inconclusive.

SMILES | KB-3-1 tox | KB-V1 MDR tox | IL-1B inflam inh | HT1080 IDH1KD tx | HT1080NT lethal
CC1([N+](=O)[O-])COP(=O)(NC2CC2)OC1 (stereo not drawn) | . | . | . | . | .
C[N+]1=C(/C=C/Nc2ccccc2)C(C)(C)c2ccccc21 | ? | 21µM | -81 | . | .
CC(C)c1ccccc1OCC(=O)N1CCCN(C)CC1 | . | . | . | . | .
COC(=O)C1=C(c2cccc(OC)c2OC)C[C@@H]2CC[C@H]1N2C(=O)NCCNC(C)=O | . | ? | . | . | .
COc1ccc(CC(=O)N2C[C@H]3C[C@@H](C2)c2cccc(=O)n2C3)cc1 | . | . | . | . | .
O=C1NC(=S)N(C2CC2)C(=O)/C1=C/c1ccc2c(c1)CCN2CCCCl | . | . | -78 | . | .
[O-]c1ccccc1-[n+]1c(-c2ccccc2)cc(-c2ccccc2)cc1-c1ccccc1 | 12µM | . | -84 | ? | /
Cn1cc(C(=O)OCC(=O)Nc2ccccc2)c2ccccc21 | . | 20.6µM | . | . | .
Cc1ccc(CN2C(=O)CN=C(c3ccccc3)c3ccccc32)cc1 | ? | 18.4µM | . | . | .
Cc1cc(C)nc(-n2c(C)nc3cc(Cl)ccc3c2=O)c1 | . | . | . | . | .
COc1cc(/C=C/[N+](=O)[O-])ccc1OC(=O)c1cccnc1 | . | ? | ? | . | .
Clc1ccc(C2N3CCCN23)c(Cl)c1 (stereo not drawn) | . | . | . | . | ?
CC1(O)CCC2C3CCC4=CC(=O)CCC4=C3C=CC21C (stereo not drawn) | ? | 9.2µM | . | ? | .
C[C@H]1CC2C3CC=C4C[C@@H](O)CC[C@]4(C)C3CC[C@]2(C)[C@H]1O (stereo partly drawn) | . | 18µM | . | . | .
Oc1c(Br)cc(-c2ccccc2)cc1Br | . | . | . | . | .
COc1ccc(-c2nn(CCC#N)cc2C(=O)Nc2cccc([N+](=O)[O-])c2)cc1OC | . | . | . | . | .
COc1ccc2c(c1)C(NC(C)=O)CCc1cc(OC)c(OC)c(OC)c1-2 (stereo not drawn) | 0.15µM | 0.37µM | . | ? | 0.0058µM
COC(=O)C1=C(c2cccc(OC)c2OC)C[C@@H]2CC[C@H]1N2C(=O)N1CCC(C)CC1 | . | . | . | . | .
CC1CC2CC(=O)CCC2(C)C2CCC3(C)C(O)CCC3C12 (stereo not drawn) | ? | 5.8µM | . | . | .
CN1C(=O)C(=Cc2ccc(Sc3ccccc3)o2)C(=O)N(C)C1=O | . | . | . | . | .
C=C(C)[C@@H]1[C@H]2OC(=O)[C@H]1[C@]1(O)C[C@H]3O[C@]34C(=O)O[C@H]2[C@]14C | . | . | . | . | .
CNC(C)Cc1ccccc1 (stereo not drawn) | . | . | . | . | .
O=C1NC(=O)C(=Cc2c(Cl)cccc2Cl)C(=O)N1 | ? | . | -58.4 | . | .
Cc1ccc(-n2c(/C=C/c3ccccc3)nc3ccccc3c2=O)cc1C | . | . | / | / | /
CCN(CC(=O)Nc1ccc(NC(C)=O)cc1)C(=O)CSC(c1ccccc1)c1ccccc1 | . | . | ? | . | .
SMILES | KB-3-1 tox | KB-V1 MDR tox | IL-1B inflam inh | HT1080 IDH1KD tx | HT1080NT lethal
CCCCCn1c(=O)c(C(=O)NCc2ccco2)c(O)c2ccccc21 | . | 20.6µM | . | . | .
ClCCOCOCCCl | . | . | . | . | .
CCCNC(=O)N1[C@H]2CC[C@@H]1C(C(=O)OC)=C(c1ccc(OC(F)(F)F)cc1)C2 | . | . | . | . | .
Cc1cc(C)[n+](Cc2ccccc2)cc1C(N)=O | . | . | . | . | ?
CN1C(=O)C(c2ccc([N+](=O)[O-])cc2[N+](=O)[O-])C(=O)N(C)C1=O | . | . | . | . | .
C[C@]12CCC3=C4CCC(=O)C=C4CC[C@H]3C1CC[C@@H]2O (stereo partly drawn) | 10µM | 3.7µM | . | . | .
COC(=O)C1=C(c2cccc(OC)c2OC)C[C@@H]2CC[C@H]1N2C(=O)NC1CCCCC1 | . | . | . | . | .
CN1CCN(c2cccc3c2C(=O)c2ccccc2C3=O)CC1 | ? | 18µM | -60 | . | .
O=C1NC(=O)C(=Cc2ccc(-c3ccc(Cl)cc3)o2)C(=O)N1 | . | ? | -108 | . | .
COc1ccc(N/N=C/c2c(O)n(-c3ccc(C)c(C)c3)c(=O)[nH]c2=O)cc1 | ? | ? | . | ? | ?
NC(=Nc1ccccc1)NN=Cc1c[nH]c2ccccc12 | ? | 2.59µM | -109.5 | ? | ?
CN(Cc1cccc(-c2ccncc2)c1)C(=O)Oc1ccccc1Cl | 15µM | . | . | . | .
C[C@H](CO)N1C[C@H](C)[C@H](CN(C)S(=O)(=O)c2ccc(Cl)cc2)OCc2ccccc2-c2c(n(C)c3ccccc23)C1=O | ? | ? | . | ? | ?
CC(O)C1C=CC=CC(=O)OC2CC3OC4C5OC5(C)C(O)CC4(COC(=O)C(O)C(C)CCO1)C2(C)C31CO1 (stereo not drawn) | 0.206µM | ? | -100.4 | / | ?
CCCCCn1c(=O)c(C(=O)Nc2ccccc2S(N)(=O)=O)c(O)c2ccccc21 | 10.3µM | ? | ? | ? | .
C[C@]12CC[C@H]3[C@@H](CCC4=CC(=O)CC[C@@H]43)[C@@H]1CC[C@@H]2O | 10µM | 2.3µM | . | . | .
COc1ccc(C2NCc3ccc4c(c3-n3cccc32)OCO4)cc1O (stereo not drawn) | 1.3µM | ? | . | 1.8µM | ?
C[N+](C)(C)CC1CCCC1=O (stereo not drawn) | . | . | . | . | .
CCC1CN1P(=S)(N1CC1CC)N1CC1CC (stereo not drawn) | . | . | . | . | .
CCOc1cc2c(cc1OCC)-n1cccc1C(c1ccccc1O)NC2 (stereo not drawn) | . | ? | . | ? | ?
CCOC(=O)[C@]12Cc3ccccc3[C@H]1N(Cc1ccccc1)C(=O)c1cc(F)c(F)cc12 | 23µM | 10µM | -67 | ? | ?
CCN1C(=O)/C(=C/c2ccc3c(c2)CCN3CCCCl)C(=O)NC1=S | . | . | . | . | .
COc1ccc(Cn2c(N)c(C(=O)NCc3ccco3)c3nc4ccccc4nc32)cc1OC | ? | 21µM | ? | ? | ?
COC1=C[C@@H]2C3=C([C@@H]2C1=O)[C@@H](NC(C)=O)CCc1cc(OC)c(OC)c(OC)c13 | . | . | . | . | .
Cc1cccc(OC(=O)N2CCOCC2)c1 | . | ? | . | . | .
O=C1CN=C(c2ccccc2)c2cc(Cl)ccc2N1Cc1ccc(Cl)cc1 | ? | 14.6µM | / | / | /
Cc1ccc(-n2c(/C=C/c3ccccc3)nc3ccccc3c2=O)cc1Cl | . | . | / | / | /
Cn1cc(NC(=O)CCl)cn1 | ? | ? | -102 | ? | ?
CSCCC(c1nnnn1-c1c(C)cccc1C)N1CCC(n2c(=O)[nH]c3ccccc32)CC1 (stereo not drawn) | . | . | . | . | .
CCCC[C@@H](C)C[C@@H](C)C(=O)N(C)[C@@H](CC(C)C)C(=O)N[C@H](C(=O)N(C)[C@H](C(=O)N1C[C@@H](O)C[C@H]1C(=O)N1C(=O)C=C[C@@H]1C)C(C)C)C(C)OC(C)=O (stereo partly drawn) | . | . | -112.8 | 0.116µM | 0.0291µM
